# Data from the supplement of paper PMC8728848.
# The full list was thinned out, with the strongest signals kept by preference.
# B1: Clone646PsrP (Streptococcus pneumoniae) (protein)
# chain: MDHHHHHHHHASENLYFQGAPAINASLNIAKSETKVYTGEGVDSVYRVPIYYKLKVTNDGSKLTFTYTVTYVNPKTNDLGNISSMRPGYSIYNSGTSTQTMLTLGSDLGKPSGVKNYITDKNGRQVLSYNTSTMTTQGSGYTWGNGAQMNGFFAKKGYGLTSSWTVPITGTDTSFTFTPYAARTDRIGINYFNGGGKVVESSTTSQSLSQSKSLSVSAS
# Assays:
# Assay in all cases: glycan array binding signal (z-score within array); higher = stronger binding
# Details in all cases: glycan notation: IUPAC condensed, linker removed
# [1] = biological target: Gal(b1-4)GlcNAc(b1-3)[GlcNAc(b1-6)]Gal(b1-4)GlcNAc
# Summary of the method: (§1)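 Negative Z-scores can be read as non-binding. The Z-score is calculated within each array and then averaged across arrays of one protein sequence at different concentrations or buffers and across linkers. Arrays, 3228 in all, were curated from the Consortium for Functional Glycomics database and kept only where the protein sequence was available.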
# Gal(b1-4)GlcNAc6P = biological target: Gal(b1-4)GlcNAc6P
# Summary of the method: as §1
# Gal3S(b1-4)Glc = biological target: Gal3S(b1-4)Glc
# Summary of the method: as §1
# Gal3S(b1-4)Glc6S = biological target: Gal3S(b1-4)Glc6S
# Summary of the method: as §1
# [2] = biological target: Gal3S(b1-4)[Fuc(a1-3)]GlcNAc6S
# Summary of the method: as §1
# Gal3S6S(b1-4)GlcNAc = biological target: Gal3S6S(b1-4)GlcNAc
# Summary of the method: as §1
# Gal4S6S(b1-4)GlcNAc = biological target: Gal4S6S(b1-4)GlcNAc
# Summary of the method: as §1
# Gal6S(b1-4)Glc = biological target: Gal6S(b1-4)Glc
# Summary of the method: as §1
# [3] = biological target: GalNAc(a1-3)GalNAc(b1-3)Gal(a1-4)Gal(b1-4)Glc
# Summary of the method: as §1
# [4] = biological target: GalNAc(a1-3)GalNAc(b1-3)Gal(a1-4)Gal(b1-4)GlcNAc
# Summary of the method: as §1
# GalNAc(b1-4)Gal(b1-4)Glc = biological target: GalNAc(b1-4)Gal(b1-4)Glc
# Summary of the method: as §1
# GalNAc3S(b1-4)GlcNAc = biological target: GalNAc3S(b1-4)GlcNAc
# Summary of the method: as §1
# [5] = biological target: Glc(a1-6)Glc(a1-6)Glc(a1-6)Glc
# Summary of the method: as §1
# [6] = biological target: GlcNAc(b1-3)Gal(b1-4)GlcNAc(b1-3)Gal(b1-4)GlcNAc(b1-3)Gal(b1-4)GlcNAc(b1-3)Gal(b1-4)GlcNAc(b1-2)Man(a1-3)[GlcNAc(b1-3)Gal(b1-4)GlcNAc(b1-3)Gal(b1-4)GlcNAc(b1-3)Gal(b1-4)GlcNAc(b1-3)Gal(b1-4)GlcNAc(b1-2)Man(a1-6)]Man(b1-4)GlcNAc(b1-4)[Fuc(a1-6)]GlcNAc
# Summary of the method: as §1
# [7] = biological target: GlcNAc(b1-4)[GlcNAc(b1-6)]GalNAc
# Summary of the method: as §1
# [8] = biological target: Man(a1-3)[Man(a1-6)]Man(a1-6)[Man(a1-2)Man(a1-3)]Man(b1-4)GlcNAc(b1-4)GlcNAc
# Summary of the method: as §1
# [9] = biological target: Man(a1-3)[Man(a1-6)]Man(a1-6)[Man(a1-3)]Man
# Summary of the method: as §1
# Man(a1-6)Man = biological target: Man(a1-6)Man
# Summary of the method: as §1
# [10] = biological target: Neu5Ac(a2-3)Gal(b1-3)[Fuc(a1-4)]GlcNAc(b1-3)Gal(b1-4)[Fuc(a1-3)]GlcNAc
# Summary of the method: as §1
# [11] = biological target: Neu5Ac(a2-3)Gal(b1-3)[Neu5Ac(a2-6)]GalNAc
# Summary of the method: as §1
# [12] = biological target: Neu5Ac(a2-3)Gal(b1-4)GlcNAc(b1-2)Man
# Summary of the method: as §1
# [13] = biological target: Neu5Ac(a2-3)Gal(b1-4)GlcNAc(b1-2)Man(a1-3)[GlcNAc(b1-4)][Neu5Ac(a2-3)Gal(b1-4)GlcNAc(b1-2)Man(a1-6)]Man(b1-4)GlcNAc(b1-4)GlcNAc
# Summary of the method: as §1
# [14] = biological target: Neu5Ac(a2-3)[GalNAc(b1-4)]Gal(b1-4)GlcNAc
# Summary of the method: as §1
# [15] = biological target: Neu5Ac(a2-6)Gal(b1-4)GlcNAc(b1-2)Man(a1-3)[Gal(b1-4)GlcNAc(b1-2)Man(a1-6)]Man(b1-4)GlcNAc(b1-4)GlcNAc
# Summary of the method: as §1
# [16] = biological target: Neu5Ac(a2-6)Gal(b1-4)GlcNAc(b1-2)Man(a1-3)[GlcNAc(b1-4)][Neu5Ac(a2-6)Gal(b1-4)GlcNAc(b1-2)Man(a1-6)]Man(b1-4)GlcNAc(b1-4)GlcNAc
# Summary of the method: as §1
# [17] = biological target: Neu5Ac(a2-6)Gal(b1-4)GlcNAc(b1-2)[Neu5Ac(a2-6)Gal(b1-4)GlcNAc(b1-4)]Man(a1-3)[GlcNAc(b1-4)][Neu5Ac(a2-6)Gal(b1-4)GlcNAc(b1-2)[Neu5Ac(a2-6)Gal(b1-4)GlcNAc(b1-6)]Man(a1-6)]Man(b1-4)GlcNAc(b1-4)GlcNAc
# Summary of the method: as §1
# [18] = biological target: Neu5Ac(a2-6)Gal(b1-4)GlcNAc(b1-3)Gal(b1-4)GlcNAc(b1-2)Man(a1-3)[Neu5Ac(a2-6)Gal(b1-4)GlcNAc(b1-3)Gal(b1-4)GlcNAc(b1-2)Man(a1-6)]GalNAc
# Summary of the method: as §1
# [19] = biological target: Neu5Ac(a2-6)GalNAc(b1-4)GlcNAc6S
# Summary of the method: as §1
# Neu5Ac(a2-8)Neu5Ac = biological target: Neu5Ac(a2-8)Neu5Ac
# Summary of the method: as §1
# [20] = biological target: Neu5Ac(a2-8)Neu5Ac(a2-8)Neu5Ac(a2-8)Neu5Ac(a2-3)[GalNAc(b1-4)]Gal(b1-4)Glc
# Summary of the method: as §1
binder,measurement,setting,value
B1,glycan array binding signal (z-score),[1],-0.238
same,glycan array binding signal (z-score),Gal(b1-4)GlcNAc6P,2.57
same,glycan array binding signal (z-score),Gal3S(b1-4)Glc,1.81
same,glycan array binding signal (z-score),Gal3S(b1-4)Glc6S,1.63
same,glycan array binding signal (z-score),[2],3.08
same,glycan array binding signal (z-score),Gal3S6S(b1-4)GlcNAc,2.75
same,glycan array binding signal (z-score),Gal4S6S(b1-4)GlcNAc,0.386
same,glycan array binding signal (z-score),Gal6S(b1-4)Glc,-0.221
same,glycan array binding signal (z-score),[3],-0.265
same,glycan array binding signal (z-score),[4],-0.546
same,glycan array binding signal (z-score),GalNAc(b1-4)Gal(b1-4)Glc,2.93
same,glycan array binding signal (z-score),GalNAc3S(b1-4)GlcNAc,2.09
same,glycan array binding signal (z-score),[5],3.01
same,glycan array binding signal (z-score),[6],-0.863
same,glycan array binding signal (z-score),[7],-0.205
same,glycan array binding signal (z-score),[8],1.06
same,glycan array binding signal (z-score),[9],3.32
same,glycan array binding signal (z-score),Man(a1-6)Man,4.74
same,glycan array binding signal (z-score),[10],-0.482
same,glycan array binding signal (z-score),[11],-0.254
same,glycan array binding signal (z-score),[12],2.89
same,glycan array binding signal (z-score),[13],-0.995
same,glycan array binding signal (z-score),[14],-0.733
same,glycan array binding signal (z-score),[15],-0.713
same,glycan array binding signal (z-score),[16],-0.966
same,glycan array binding signal (z-score),[17],-0.332
same,glycan array binding signal (z-score),[18],-0.421
same,glycan array binding signal (z-score),[19],-0.113
same,glycan array binding signal (z-score),Neu5Ac(a2-8)Neu5Ac,0.174
same,glycan array binding signal (z-score),[20],-0.64
